Measurements: PubChem BioAssay (EPA / NIEHS)
Values joined by “and” are separate entries in the source; they are usually repeats but may differ in a detail not shown here. Equal values may be shown once. Inconclusive results are not listed. More than one record can exist for a structure, and the calls need not agree. Active and inactive are the calls of the source. Rule for the calls, unless noted: active = hit-call score of the fitted dose curve at least 0.9, where 1 is the maximum; inconclusive = response in the unintended direction; inactive = score below 0.9.

Assays:
TIMP1, TIMP1 (gene 7076) = assay: LTEA_HepaRG_TIMP1: Life Technologies and Expression Analysis (LTEA) Assay for TIMP1 using HepaRG (AID 2283534; active = hit-call score of the fitted dose curve at least 0.9, where 1 is the maximum; inactive = score below 0.9;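 note: TaqMan qRT-PCR signal normalized to ACTB GAPDH and POLR2A housekeeping genes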); conditions: mRNA level, 48 h; actives raise or lower the signal
Procedure, shortened: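 Differentiated human HepaRG cells in serum-free induction medium were exposed 48 h to chemicals (8 half-log concentrations, top 100 uM, 0.5% DMSO). TIMP1 mRNA was quantified by TaqMan qRT-PCR, normalized to ACTB/GAPDH/POLR2A; bidirectional fit versus DMSO.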

[1] = read-out: Tumor necrosis factor receptor 1 (TNFRSF1A), TNFRSF1A (gene 7132); assay: LTEA_HepaRG_TNFRSF1A: Life Technologies and Expression Analysis (LTEA) Assay for Tumor necrosis factor receptor 1 (TNFRSF1A) using HepaRG (AID 2283535; active = hit-call score of the fitted dose curve at least 0.9, where 1 is the maximum; inactive = score below 0.9); conditions: mRNA level, 48 h; actives raise or lower the signal
Procedure, shortened: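 Differentiated human HepaRG cells were exposed in duplicate for 48 h in serum-free induction medium to eight concentrations (top 100 uM, half-log steps, 0.5% DMSO). TNFRSF1A mRNA was quantified by qRT-PCR, normalized to ACTB, GAPDH and POLR2A, then fitted bidirectionally against DMSO.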

[2] = read-out: Thyroid Hormone Responsive (THRSP), THRSP (gene 7069); assay: LTEA_HepaRG_THRSP: Life Technologies and Expression Analysis (LTEA) Assay for Thyroid Hormone Responsive (THRSP) using HepaRG (AID 2283536; active = hit-call score of the fitted dose curve at least 0.9, where 1 is the maximum; inactive = score below 0.9); conditions: mRNA level, 48 h; actives raise or lower the signal
Procedure, shortened: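 THRSP transcript quantified by Fluidigm qRT-PCR against three housekeeping genes after 48 h chemical exposure of HepaRG cells in serum-free induction medium; eight-point half-log series, top 100 uM, 0.5% DMSO vehicle, duplicate wells.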

[3] = read-out: Cellular tumor antigen p53 (Homo sapiens) (UniProt P04637); assay: LTEA_HepaRG_TP53: Life Technologies and Expression Analysis (LTEA) Assay for Tumor Protein P53 (TP53) using HepaRG (AID 2283537; active = hit-call score of the fitted dose curve at least 0.9, where 1 is the maximum; inactive = score below 0.9); conditions: mRNA level, 48 h; actives raise or lower the signal
Procedure, shortened: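 Read-out is TP53 transcript level by microfluidic qRT-PCR, normalised to three housekeeping genes and fitted bidirectionally against DMSO. Human HepaRG cells received compounds for 48 h, highest concentration 100 uM.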

[4] = read-out: UDP glucuronosyltransferase (UGT1A1), UGT1A1 (gene 54658); assay: LTEA_HepaRG_UGT1A1: Life Technologies and Expression Analysis (LTEA) Assay for UDP glucuronosyltransferase (UGT1A1) using HepaRG (AID 2283538; active = hit-call score of the fitted dose curve at least 0.9, where 1 is the maximum; inactive = score below 0.9); conditions: mRNA level, 48 h; actives raise or lower the signal
Procedure, shortened: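 mRNA induction or loss of UGT1A1, by TaqMan qRT-PCR, in duplicate HepaRG wells after 48 h exposure to half-log dilutions topping at 100 uM; DMSO (0.5%) served as baseline.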

[5] = read-out: UDP glucuronosyltransferase (UGT1A6), UGT1A6 (gene 54578); assay: LTEA_HepaRG_UGT1A6: Life Technologies and Expression Analysis (LTEA) Assay for UDP glucuronosyltransferase (UGT1A6) using HepaRG (AID 2283539; active = hit-call score of the fitted dose curve at least 0.9, where 1 is the maximum; inactive = score below 0.9); conditions: mRNA level, 48 h; actives raise or lower the signal
Procedure, shortened: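 Human HepaRG cells were dosed for 48 h in serum-free induction medium with 0.5% DMSO vehicle, eight-point half-log series from 100 uM, in duplicate. UGT1A6 mRNA was measured by qRT-PCR, normalized to ACTB, GAPDH, POLR2A, and fitted bidirectionally against DMSO.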

[6] = read-out: X-box binding protein 1 (XBP1), XBP1 (gene 7494); assay: LTEA_HepaRG_XBP1: Life Technologies and Expression Analysis (LTEA) Assay for X-box binding protein 1 (XBP1) using HepaRG (AID 2283540; active = hit-call score of the fitted dose curve at least 0.9, where 1 is the maximum; inactive = score below 0.9); conditions: mRNA level, 48 h; actives raise or lower the signal
Procedure, shortened: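 Differentiated human HepaRG cells in serum-free induction medium were exposed in duplicate for 48 h to eight half-log concentrations up to 100 uM in 0.5% DMSO. XBP1 mRNA was quantified by qRT-PCR, normalised to ACTB, GAPDH and POLR2A, with bidirectional fitting against DMSO.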

[7] = LTEA_HepaRG_LDH_cytotoxicity: Cytotoxicity Assessment in the Life Technologies and Expression Analysis (LTEA) Assay (AID 2283563);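 for AC50: LDH activity released into spent culture medium as a marker of cell death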
Procedure, shortened: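 Differentiated human HepaRG cells, plated 48 h beforehand, were switched to serum-free induction medium and exposed for 48 h to eight half-log concentrations (top 100 uM) in 0.5% DMSO. LDH was measured in spent medium; activity was fitted relative to DMSO vehicle.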

[8] = ATG_XTT_Cytotoxicity: Cytotoxicity Assessment in the Attagene TRANS-FACTORIAL HepG2 Assay (AID 2283584)
Procedure, shortened: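 HepG2 human liver cells, transiently transfected with multiple GAL4-UAS reporter units, were dosed and read at 24 h by XTT as cell number. Loss of signal was fitted relative to DMSO negative control baseline.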

[9] = biological target: Cellular tumor antigen p53 (Homo sapiens) (UniProt P04637); assay: TOX21_p53_BLA_p2_ratio: Tox21 HCT-116 p53 Agonism Beta-lactamase Assay, Ratio, Phase 2 (AID 2283592)
Cellular tumor antigen p53 (Homo sapiens), sequence (P04637 whole entry, looked up): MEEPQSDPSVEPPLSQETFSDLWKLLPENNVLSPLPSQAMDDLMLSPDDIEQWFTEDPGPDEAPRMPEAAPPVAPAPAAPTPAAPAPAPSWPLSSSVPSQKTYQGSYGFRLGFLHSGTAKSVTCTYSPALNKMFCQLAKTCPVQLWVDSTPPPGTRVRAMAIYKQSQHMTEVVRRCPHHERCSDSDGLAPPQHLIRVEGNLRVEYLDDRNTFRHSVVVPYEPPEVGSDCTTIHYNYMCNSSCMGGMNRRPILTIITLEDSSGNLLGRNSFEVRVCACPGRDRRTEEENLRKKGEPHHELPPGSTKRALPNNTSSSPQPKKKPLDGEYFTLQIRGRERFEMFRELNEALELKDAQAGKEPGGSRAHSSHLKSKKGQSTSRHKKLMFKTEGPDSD
Procedure, shortened: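 Ratio endpoint: beta-lactamase cleavage of CCF4-AM, blue (460 nm) over green (530 nm). HCT116 reporter line; 16 h treatment, 37C; substrate 2 h RT.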

[10] = TOX21_p53_BLA_p3_viability: Viability Assessment in the Tox21 HCT-116 p53 Agonism Beta-lactamase Assay, Phase 3 (AID 2283593);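 note: cells exposed to compound for 16 h before reading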
Procedure, shortened: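 Cellular ATP was quantified by CellTiter-Glo luminescence, read after 30 min at room temperature. Beforehand, HCT116 cells (4000/well) received compound 5 h post-seeding, 217-fold diluted from DMSO, then incubated 16 h at 37C.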

[11] = biological target: Cellular tumor antigen p53 (Homo sapiens) (UniProt P04637); assay: TOX21_p53_BLA_p3_ratio: Tox21 HCT-116 p53 Agonism Beta-lactamase Assay, Ratio, Phase 3 (AID 2283596)
Procedure, shortened: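 Cells were seeded at 4000/well, rested 5 h at 37C, then dosed with DMSO compound solutions (217-fold dilution) for 16 h. CCF4-AM substrate was loaded for 2 h at room temperature, and the 460/530 nm emission ratio was fitted for gain of signal versus DMSO.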

[12] = TOX21_p53_BLA_p4_viability: Viability Assessment in the Tox21 HCT-116 p53 Agonism Beta-lactamase Assay, Phase 4 (AID 2283597);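 note: hits lower the luminescence signal meaning cytotoxicity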
Procedure, shortened: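 Cytotoxicity was inferred from loss of CellTiter-Glo luminescence. HCT116 cells had been dosed with compounds after 5 h plating, incubated 16 h at 37C and 5% CO2, and exposed to the CCF4-AM substrate for 2 h.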

[13] = biological target: Cellular tumor antigen p53 (Homo sapiens) (UniProt P04637); assay: TOX21_p53_BLA_p5_ratio: Tox21 HCT-116 p53 Agonism Beta-lactamase Assay, Ratio, Phase 5 (AID 2283599)
Procedure, shortened: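 Beta-lactamase reporter ratio (blue 460 nm over green 530 nm, 405 nm excitation) after 2 h CCF4-AM loading, in HCT-116 cells exposed 16 h at 37 C to compounds pinned at 217-fold dilution. Increases relative to DMSO baseline scored.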

[14] = TOX21_p53_BLA_p5_viability: Viability Assessment in the Tox21 HCT-116 p53 Agonism Beta-lactamase Assay, Phase 5 (AID 2283600)
Procedure, shortened: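 Luciferase-coupled ATP quantitation of cells treated for 16 h (37C, 5% CO2) with test chemicals delivered in DMSO via a 217-fold dilution; 4000 cells/well; reagent incubated 30 min at room temperature before luminescence reading.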

[15] = biological target: Cellular tumor antigen p53 (Homo sapiens) (UniProt P04637); assay: TOX21_p53_BLA_p4_ratio: Tox21 HCT-116 p53 Agonism Beta-lactamase Assay, Ratio, Phase 4 (AID 2283601)
Procedure, shortened: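 Signal is the blue/green (460nm/530nm) ratio of cleaved versus uncleaved CCF4-AM substrate, read after 2 h substrate loading. Cells were HCT116 carrying the p53-responsive beta-lactamase reporter, dosed 16 h at 37C, 5% CO2; CellTiter-Glo measured in parallel.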

[16] = Tanguay_ZF_120hpf_MORT_legacy: (Legacy) Oregon State University Tanguay Lab 120 Hour Post-fertilization zebrafish Assay for Mortality (AID 2283633);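 for AC50: fitted as increase in binary mortality versus DMSO negative control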
Procedure, shortened: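 Dechorionated Tropical 5D wild-type zebrafish embryos, one per well from 6 hpf, were statically exposed at 28C in the dark until 120 hpf (0.64% DMSO final). Mortality was scored as present/absent by brightfield microscopy, fitted positively versus DMSO.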

[17] = Tanguay_ZF_120hpf_YSE_legacy: (Legacy) Oregon State University Tanguay Lab 120 Hour Post-fertilization zebrafish Assay for Yolk Sac Edema (AID 2283634)
Procedure, shortened: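 Tropical 5D wild-type embryos, dechorionated with pronase at 4 hpf, were exposed singly from 6 hpf to 120 hpf under static, sealed, dark conditions at 28C with 0.64% DMSO final. Yolk sac edema was scored present/absent by brightfield microscopy.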

[18] = Tanguay_ZF_120hpf_AXIS_legacy: (Legacy) Oregon State University Tanguay Lab 120 Hour Post-fertilization zebrafish Assay for Body Axis Malformation (AID 2283635)
Procedure, shortened: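 Tropical 5D wild-type zebrafish embryos, dechorionated with pronase at 4 hpf, were placed singly in wells at 6 hpf and exposed statically to test chemical (0.64% DMSO final) at 28C until 120 hpf, then scored by brightfield for body axis defects.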

[19] = TOX21_p53_BLA_p2_viability: Viability Assessment in the Tox21 HCT-116 p53 Agonism Beta-lactamase Assay, Phase 2 (AID 2283591);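 note: compound exposure lasted 16 h at 37 °C; actives lower the ATP signal meaning cytotoxicity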
Procedure, shortened: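 Cytotoxicity readout: CellTiter-Glo ATP luminescence, 30 min at room temperature, after the beta-lactamase read. Cells were HCT116 exposed 16 h at 37C to compounds pin-transferred at 217-fold dilution from DMSO stocks.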

Measured: AC50

O=C1CCCO1
active: [1] 77 µM | [3] 50 µM | [5] 50 µM
not listed: [19]
inactive: all other assays above

ClCCOCCCl
not listed: [13] | [16] | [17] | [19]
inactive: all other assays above

Nc1ccc(Cc2ccc(N)cc2)cc1
active: [4] 26.2 µM
not listed: [10] | [15] | [16] | [19]
inactive: all other assays above

Cc1cc(N=Nc2ccccc2C)ccc1N
active: [2] 1.41 µM | [3] 1.97 µM | [4] 85.9 µM | [5] 12.2 µM | [6] 4 µM | [7] 5.21 µM | [9] 73.1 µM | [12] 46.1 µM | [13] 73.3 µM and 76.2 µM
inactive: TIMP1, TIMP1 (gene 7076) | [1] | [8] | [9] | [10] | [11] | [12] | [14] | [16] | [17] | [18]

Nc1ccc(Cl)cc1N
active: [1] 50 µM | [2] 19.3 µM | [3] 12.4 µM | [4] 37.8 µM | [5] 54.9 µM | [6] 21 µM | [7] 35.2 µM | [13] 74.7 µM
inactive: TIMP1, TIMP1 (gene 7076) | [8] | [19] | [9] | [10] | [11] | [12] | [13] | [14] | [15] | [17] | [18]

CCN(CC)N=O
not listed: [15] | [16] | [19]
inactive: all other assays above

O=P(OCCCl)(OCCCl)OCCCl
not listed: [16] | [19]
inactive: all other assays above

CCCCCCCCn1sccc1=O
active: [2] 87.3 µM | [5] 81.3 µM | [7] 79.7 µM | [9] 20.8 µM | [10] 41.7 µM and 72.5 µM | [11] 55.1 µM | [12] 15.4 µM | [15] 23.7 µM and 46.2 µM | [16] 2.96 µM
inactive: TIMP1, TIMP1 (gene 7076) | [1] | [3] | [4] | [6] | [8] | [19] | [9] | [11] | [12] | [13] | [14] | [18]

CS(=O)(=O)NC(=O)c1cc(Oc2ccc(C(F)(F)F)cc2Cl)ccc1[N+](=O)[O-]
active: [4] 3.32 µM
not listed: [12] | [13] | [15] | [19]
inactive: all other assays above

CC(C)(OOC(C)(C)c1ccccc1)c1ccccc1
active: [4] 24.4 µM
not listed: [11] | [16] | [19]
inactive: all other assays above

Clc1ccc(C(c2ccc(Cl)cc2)C(Cl)(Cl)Cl)cc1
inactive: TIMP1, TIMP1 (gene 7076) | [1] | [3] | [5] | [6] | [8] | [9] | [10] | [11] | [12] | [13] | [14] | [17] | [18]
active: [2] 68.1 µM | [4] 2.03 µM | [7] 72.3 µM | [19] 46.1 µM and 46.4 µM and 23 µM | [9] 60.7 µM and 31.1 µM | [10] 77.1 µM and 30.7 µM | [12] 30.7 µM | [13] 82.5 µM and 43.3 µM | [14] 68.3 µM and 31.9 µM

C[N+](C)(C)CC1CO1 (stereo not drawn)
not listed: [12] | [15] | [16] | [18]
inactive: all other assays above

Nc1ccc([N+](=O)[O-])cc1
not listed: TIMP1, TIMP1 (gene 7076) | [15]
inactive: all other assays above
